In PubChem BioAssay (NCATS):
Several values for one entry are separate records, joined by “and”; a condition that tells them apart may be missing. Identical values can stand only once. Results filed as inconclusive are left out. Activity calls are given as the source filed them. Unless noted, calls come from the whole dose curve; as a rule, active = well fitted curve in either direction with a large enough effect (not every such curve was filed as active); inconclusive = small, poorly fitted or top-dose-only effect, or another doubt; inactive = flat fitted curve, though single readings scatter.

Legend:
[1] = biological target: Lysosomal acid glucosylceramidase (Homo sapiens) (UniProt P04062); test: Glucocerebrosidase-p2 (AID 348; in the data active = potency below about 10 µM; note: potency is the fitted concentration of half-maximal effect); conditions: purified GBA, blue fluorogenic substrate, 40 min
Chain of Lysosomal acid glucosylceramidase (Homo sapiens) (P04062 whole entry, looked up): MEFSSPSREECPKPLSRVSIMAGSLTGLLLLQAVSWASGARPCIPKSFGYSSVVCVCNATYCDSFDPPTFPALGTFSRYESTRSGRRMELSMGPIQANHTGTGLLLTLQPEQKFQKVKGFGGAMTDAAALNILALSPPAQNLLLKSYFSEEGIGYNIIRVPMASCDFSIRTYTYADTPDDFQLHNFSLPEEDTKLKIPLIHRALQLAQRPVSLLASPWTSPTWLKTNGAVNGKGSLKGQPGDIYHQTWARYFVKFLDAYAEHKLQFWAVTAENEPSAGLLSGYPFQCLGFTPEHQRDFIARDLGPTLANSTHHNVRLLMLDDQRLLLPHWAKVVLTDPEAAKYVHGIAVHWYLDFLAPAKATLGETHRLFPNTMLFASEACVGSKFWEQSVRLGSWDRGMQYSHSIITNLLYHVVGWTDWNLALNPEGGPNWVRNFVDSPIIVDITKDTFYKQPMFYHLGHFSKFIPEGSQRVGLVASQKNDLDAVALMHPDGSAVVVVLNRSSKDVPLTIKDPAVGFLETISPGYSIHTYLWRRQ
Procedure, shortened: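 Compounds titrated from 0.6 nM upwards against 0.2 nM enzyme in pH 5.9 citric acid/KH2PO4, taurocholate, tween-20; blue fluorogenic substrate 80 uM, 40 min room temperature, stopped and read Ex 365/Em 440 for AC50.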

[2] = AP1 Signaling Pathway (AID 357); conditions: ME-180 AP-1-bla reporter, EGF-induced, beta-lactamase ratio, 5 h; at 7.69 µM (top of the series) unless noted;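 note: ME-180 reporter cells stimulated with EGF at its EC50 level; % is set by controls: 0 for no effect and ±100 for the full control effect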
Procedure, shortened: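 Titration-series screen for positive or negative modulators of EC50 EGF-induced signaling in ME-180 cells carrying an AP-1-driven beta-lactamase reporter. After 5 hours at 37 degrees Celsius, CCF4 460nm/530nm emission ratio gave %Activity; AC50 values derived.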

[3] = biological target: Cytochrome P450 1A2 (Homo sapiens) (UniProt P05177); test: p450-cyp1a2 (AID 410; calls by dose curve;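 note: -100% = full effect of reference inhibitor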); conditions: recombinant CYP1A2, luciferin-ME demethylation, luminescence; series mostly up to 11.4 µM
Chain of Cytochrome P450 1A2 (Homo sapiens) (P05177 whole entry, looked up): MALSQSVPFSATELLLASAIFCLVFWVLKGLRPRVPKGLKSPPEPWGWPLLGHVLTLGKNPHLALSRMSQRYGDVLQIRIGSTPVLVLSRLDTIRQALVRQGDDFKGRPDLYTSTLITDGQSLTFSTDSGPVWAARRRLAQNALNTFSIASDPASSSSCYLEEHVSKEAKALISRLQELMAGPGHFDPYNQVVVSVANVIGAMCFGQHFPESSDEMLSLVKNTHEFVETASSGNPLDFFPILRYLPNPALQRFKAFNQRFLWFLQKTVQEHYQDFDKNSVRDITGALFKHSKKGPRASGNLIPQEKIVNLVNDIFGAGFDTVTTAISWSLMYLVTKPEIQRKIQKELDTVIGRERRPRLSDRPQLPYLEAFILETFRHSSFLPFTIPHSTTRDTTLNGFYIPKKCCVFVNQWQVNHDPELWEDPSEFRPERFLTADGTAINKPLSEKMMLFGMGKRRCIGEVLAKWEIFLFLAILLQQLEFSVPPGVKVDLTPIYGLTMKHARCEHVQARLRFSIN
Procedure, shortened: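 Inhibition was calculated relative to 57 uM furafylline (full inhibition). The reaction used human CYP1A2 at 20nM with Luciferin-ME at its Km, 100uM, driven by an NADPH-regenerating system for 60 min at room temperature.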

[4] = biological target: Glucocorticoid receptor (Homo sapiens) (UniProt P04150); test: GR-GFP Redistribution (AID 450;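 active = compounds whose dose series gives a full or clear partial fitted curve of increased nuclear translocation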; note: potency is the fitted concentration of half-maximal effect); conditions: U2OS GR-GFP nuclear translocation, laser cytometry, 2 h
Chain of Glucocorticoid receptor (Homo sapiens) (P04150 whole entry, looked up, the tested form may be a part): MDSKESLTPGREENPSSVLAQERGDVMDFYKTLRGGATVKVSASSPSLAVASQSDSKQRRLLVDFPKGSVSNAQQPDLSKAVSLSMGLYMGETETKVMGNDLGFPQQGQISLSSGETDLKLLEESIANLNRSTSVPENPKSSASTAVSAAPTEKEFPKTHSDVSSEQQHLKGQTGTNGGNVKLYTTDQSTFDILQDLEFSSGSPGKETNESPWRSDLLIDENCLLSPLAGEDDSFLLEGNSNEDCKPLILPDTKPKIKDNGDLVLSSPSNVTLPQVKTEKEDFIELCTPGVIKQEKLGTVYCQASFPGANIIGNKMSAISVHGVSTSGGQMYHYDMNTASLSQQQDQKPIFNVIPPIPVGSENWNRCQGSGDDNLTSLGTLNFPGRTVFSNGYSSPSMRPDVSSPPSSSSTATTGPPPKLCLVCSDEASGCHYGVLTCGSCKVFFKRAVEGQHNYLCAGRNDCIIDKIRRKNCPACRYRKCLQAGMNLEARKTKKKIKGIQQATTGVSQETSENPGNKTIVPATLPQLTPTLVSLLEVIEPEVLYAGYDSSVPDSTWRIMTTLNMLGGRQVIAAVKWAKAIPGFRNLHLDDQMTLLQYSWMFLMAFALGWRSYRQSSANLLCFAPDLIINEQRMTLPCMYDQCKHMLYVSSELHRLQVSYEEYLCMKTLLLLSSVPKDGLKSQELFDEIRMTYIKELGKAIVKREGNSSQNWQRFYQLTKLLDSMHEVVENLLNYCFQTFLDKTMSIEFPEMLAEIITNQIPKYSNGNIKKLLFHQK

[5] = biological target: Glucocorticoid receptor (Homo sapiens) (UniProt P04150); test: GR-EFC Redistribution (AID 451; calls by dose curve; note: potency is the fitted concentration of half-maximal effect); conditions: CHO-K1 GR-EFC translocation, beta-gal luminescence, 2 h
Procedure, shortened: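 CHO-K1 cells expressing nuclear EA and GR-ED fragments of b-gal; compounds titrated up to 46 uM final, 2 h at 37 C. GR nuclear translocation read as complemented b-gal luminescence after 1 h RT detection.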

[6] = biological target: Mitogen-activated protein kinase 10 (Mus musculus) (UniProt Q61831); test: JNK3 AlphaScreen Assay (AID 530); conditions: JNK3 lysate, c-Jun phosphorylation; series mostly up to 11.4 µM;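 note: kinase came from lysate of stimulated human HepG2 cells; signal reports phosphorylation of biotinylated GST-cJun 1-79 at Ser73 with 10 µM ATP; % is set by controls: 0 for no effect and ±100 for the full control effect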
Procedure, shortened: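 qHTS format: compounds tested as titrations against IL-1beta/TNF-alpha-activated HepG2 lysate JNK3 with biotin-GST-cJun substrate and 10 uM ATP at room temperature. Loss of anti-phospho-cJun AlphaScreen signal indicates inhibition.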

[7] = biological target: 3',5'-cyclic-AMP phosphodiesterase 4B (Homo sapiens) (UniProt Q07343); test: qHTS Assay for Inhibitors of PDE-IV (AID 607; active = well fitted activation curve with a large enough effect in the main read-out, with a control signal flat, not every such curve was filed as active; note: % of control where 0% means no effect); conditions: HEK293 ACTOne CNG channel cells, membrane potential fluorescence; series mostly up to 22.9 µM
Chain of 3',5'-cyclic-AMP phosphodiesterase 4B (Homo sapiens) (Q07343 whole entry, looked up): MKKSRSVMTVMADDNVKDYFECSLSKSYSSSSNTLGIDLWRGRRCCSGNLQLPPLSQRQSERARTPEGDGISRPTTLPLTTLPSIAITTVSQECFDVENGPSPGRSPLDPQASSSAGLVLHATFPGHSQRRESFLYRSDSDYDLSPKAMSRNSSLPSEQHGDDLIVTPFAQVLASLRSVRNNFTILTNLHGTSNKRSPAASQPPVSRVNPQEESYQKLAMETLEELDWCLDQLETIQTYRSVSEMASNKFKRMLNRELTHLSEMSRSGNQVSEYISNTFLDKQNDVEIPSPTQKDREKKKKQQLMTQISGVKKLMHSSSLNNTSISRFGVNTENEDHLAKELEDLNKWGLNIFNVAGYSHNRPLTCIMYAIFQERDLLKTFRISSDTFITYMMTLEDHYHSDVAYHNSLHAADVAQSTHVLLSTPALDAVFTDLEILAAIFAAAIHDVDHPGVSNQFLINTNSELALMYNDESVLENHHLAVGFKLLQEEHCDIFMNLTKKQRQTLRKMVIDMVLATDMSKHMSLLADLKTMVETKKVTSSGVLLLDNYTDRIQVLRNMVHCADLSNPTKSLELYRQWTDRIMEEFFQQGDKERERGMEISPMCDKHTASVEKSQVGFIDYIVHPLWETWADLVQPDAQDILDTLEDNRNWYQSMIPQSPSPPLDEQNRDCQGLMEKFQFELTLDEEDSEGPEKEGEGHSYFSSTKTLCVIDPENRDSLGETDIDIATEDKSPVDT
Procedure, shortened: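 ACTOne HEK293 cells carry a modified cAMP-gated CNG channel and express endogenous PDE4; plated 1000 cells/well, compounds up to 22.9 uM final. Membrane-potential dye fluorescence (ex 535/em 590) was read; parental cells received 10 uM forskolin + 100 uM RO 20-1724.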

[8] = biological target: Cytochrome P450 2C9 (Homo sapiens) (UniProt P11712); test: qHTS Assay for Inhibitors and Substrates of Cytochrome P450 2C9 (AID 883; active = well fitted inhibition curve with a large enough effect; note: potency is the fitted concentration of half-maximal effect; nearly all actives have a fitted effect of over 60% in size); conditions: recombinant CYP2C9, luciferin-H luminescence, 60 min; series mostly up to 11.4 µM
Chain of Cytochrome P450 2C9 (Homo sapiens) (P11712 whole entry, looked up): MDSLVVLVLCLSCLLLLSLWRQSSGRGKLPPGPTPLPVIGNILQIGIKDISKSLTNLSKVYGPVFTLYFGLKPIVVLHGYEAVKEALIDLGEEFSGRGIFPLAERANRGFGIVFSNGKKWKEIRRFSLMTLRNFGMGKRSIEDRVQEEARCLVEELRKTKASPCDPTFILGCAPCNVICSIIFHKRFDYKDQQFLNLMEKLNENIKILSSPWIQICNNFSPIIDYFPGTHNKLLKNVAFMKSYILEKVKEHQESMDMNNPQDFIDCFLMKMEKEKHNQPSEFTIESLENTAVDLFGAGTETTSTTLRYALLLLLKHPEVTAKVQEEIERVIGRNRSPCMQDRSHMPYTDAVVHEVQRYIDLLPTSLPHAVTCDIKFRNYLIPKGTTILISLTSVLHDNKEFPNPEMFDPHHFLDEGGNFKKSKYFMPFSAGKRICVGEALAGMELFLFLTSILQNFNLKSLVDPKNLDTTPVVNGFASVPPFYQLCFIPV
Procedure, shortened: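 10nM CYP2C9 + 100uM Luciferin-H (=KM), 25mM KPO4; cpd 10 min 37C; NADPH regen, 60 min 37C; stop/detect with P450 Glo-Buffer 20 min; luminescence. Norm. to 57uM sulphaphenazole as full inhibition.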

[9] = biological target: Cytochrome P450 2C19 (Homo sapiens) (UniProt P33261); test: qHTS Assay for Inhibitors and Substrates of Cytochrome P450 2C19 (AID 899; active = well fitted inhibition curve with a large enough effect; note: potency is the fitted concentration of half-maximal effect; nearly all actives have a fitted effect of over 60% in size); conditions: recombinant CYP2C19, luciferin-H EGE luminescence; series mostly up to 11.4 µM
Chain of Cytochrome P450 2C19 (Homo sapiens) (P33261 whole entry, looked up): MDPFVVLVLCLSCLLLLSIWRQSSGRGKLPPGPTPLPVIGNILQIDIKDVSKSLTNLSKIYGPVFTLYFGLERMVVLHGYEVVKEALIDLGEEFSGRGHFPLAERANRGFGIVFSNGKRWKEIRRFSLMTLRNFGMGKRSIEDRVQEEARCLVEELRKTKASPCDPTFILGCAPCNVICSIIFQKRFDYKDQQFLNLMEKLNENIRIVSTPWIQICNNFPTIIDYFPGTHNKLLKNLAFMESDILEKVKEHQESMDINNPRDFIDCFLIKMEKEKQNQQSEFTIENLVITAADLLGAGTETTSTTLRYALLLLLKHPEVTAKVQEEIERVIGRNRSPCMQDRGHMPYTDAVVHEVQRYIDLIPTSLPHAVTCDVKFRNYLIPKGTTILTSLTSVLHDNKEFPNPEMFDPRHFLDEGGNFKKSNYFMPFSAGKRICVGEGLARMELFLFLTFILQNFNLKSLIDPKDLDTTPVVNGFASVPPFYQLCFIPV
Procedure, shortened: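 Luminescent read-out of luciferin formed from Luciferin-H EGE (10uM, equal to KM). Enzyme 5nM in 50mM KPO4; compound added, 10 min at 37C, then NADPH regenerating system for 60 min at 37C. Full inhibition defined by 57uM ketoconazole.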

[10] = NFAT Signaling Pathway (AID 444); conditions: Jurkat NFAT-bla M1, carbachol, beta-lactamase ratio, 5 h;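 note: carbachol stimulus at about its EC50 of 1 µM final; % is set by controls: 0 for no effect and ±100 for the full control effect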
Procedure, shortened: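 Jurkat cells with NFAT-driven β-lactamase reporter and co-expressed M1 receptor, stimulated with carbachol (final 1 uM, ~EC50), compound titration, 5 h at 37 °C. CCF4 loaded 1 h at RT; 460/530 nm ratio gave %activity and AC50.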

[11] = Stat Signaling Pathway (AID 446); conditions: ME-180 SIE beta-lactamase reporter, IL-6 stimulated, 5 h;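 note: ME-180 cervical cancer cells given 40 pM IL-6 alongside compound; SIE-controlled beta-lactamase reporter measured as 460/530 nm FRET emission ratio; % is set by controls: 0 for no effect and ±100 for the full control effect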
Procedure, shortened: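 ME-180 SIE-bla cells; overnight plating; cpd + IL-6 40 pM, 5 h, 37 C; LiveBLAzer 2.5 h RT; 460/530 nm emission ratio. Normalized to 300 pM IL-6 and 125 nM JAK inhibitor controls.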

[12] = at 7.69 µM (top of the series) unless noted

Oc1ccc(Cl)cc1Cc1cc(Cl)cc(Cc2cc(Cl)ccc2O)c1O
active: Potency [8] 2.51 µM | Potency [9] 1.26 µM
inactive: Potency [1] > 11.4 µM | activity change, negative = inhibition [2] -14% | activity change, negative = inhibition [3] -23.8% [at 2.29 µM] | Potency [4] > 46 µM | Potency [5] > 9.22 µM | Potency [6] | Potency [7]

Cc1ncc(CSc2ccccc2N)c(CO)c1O
inactive: Potency [1] > 11.4 µM | activity change, negative = inhibition [2] 6.48% | activity change, negative = inhibition [10, 12] 1.52% | activity, negative = inhibition [11, 12] -0.62% | Potency [4] > 46 µM | Potency [5] > 9.22 µM | Potency [6] | Potency [7]

C[C@H](Oc1ccc(Oc2cnc3ccc(Cl)cc3n2)cc1)C(=O)O
inactive: Potency [1] > 11.4 µM | activity change, negative = inhibition [2] -24.4% [at 38 µM] | activity change, negative = inhibition ([10]; at 7.69 µM (top of the series)) 8.25% | activity change, negative = inhibition ([10]; at 38 µM (top of the series)) 7.14% | activity, negative = inhibition ([11]; at 7.69 µM (top of the series)) -19.5% | activity, negative = inhibition ([11]; at 38 µM (top of the series)) -10.1% | Potency [4] > 46 µM | Potency [5] > 46 µM and > 9.22 µM | Potency [6] | Potency [7]

O=C(O)[C@H]1O[C@H]1C(=O)O
inactive: Potency [1] > 11.4 µM | activity change, negative = inhibition [2] 7.85% | activity change, negative = inhibition [10, 12] -1.75% | activity, negative = inhibition [11, 12] 2.71% | Potency [4] > 46 µM | Potency [5] > 9.22 µM | Potency [6] | Potency [7]
